The panel holds about 79,000 compounds, 15% with a hit somewhere; the sample as a whole holds those more often. A number with no mark means an inactive call. Active and inactive are the calls of the source. Rule as the data show it: active = growth inhibition above about 70%; inactive = the rest.
Assay: NCI Yeast Anticancer Drug Screen. Data for the rad52 strain (AID 147);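 also: 0% = growth of vehicle-treated control cultures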
Settings: S. cerevisiae rad52 mutant growth inhibition, stronger effect = higher value
Experimental: Growth inhibition of yeast strains with defined genetic alterations is measured as a screen for potential anti-cancer activity. Selected strains with alterations in DNA damage repair or cell cycle control were exposed to compounds and growth inhibition was measured relative to vehicle treated controls. The strain used in this assay is rad52

Row | Structure (SMILES) | growth inhibition (at 1.2 µM) [%] | growth inhibition (at 3.7 µM) [%] | growth inhibition (at 11.0 µM) | growth inhibition (at 33.0 µM) | growth inhibition (at 100.0 µM)
1 | CCCCOC(=O)Nc1ccc(C)c(NC(=O)OCCCC)c1 | -4 | -1 | 15% | 26% | 34%
2 | COc1c(O)c(C=O)c(Br)c(C=O)c1O | 2 | 6 | 17% | 49% | 91% (active)
3 | Cc1cc(N(CCOS(C)(=O)=O)CCOS(C)(=O)=O)ccc1C=Nc1ccc(-c2nc(Cc3ccccc3)sc2C)cc1 | 9 | 52 | 84% (active) | 92% (active) | 96% (active)
4 | NC(N)=NS(=O)(=O)c1ccc(Nc2c3ccccc3nc3c(C(=O)NCCO)cccc23)cc1 | 1 | 3 | 4% | 17% | 82% (active)
5 | CN(C)CCOC1(Cc2ccc(F)cc2)CCC(C(C)(C)C)CC1 (stereo not given) | 8 | 5 | -4% | 7% | 98% (active)
6 | O=C1NC(SSC2=NNC3(C(=O)N2)c2ccccc2-c2ccccc23)=NNC12c1ccccc1-c1ccccc12 | 2 | -1 | 1% | 8% | 33%
7 | O=C1CC(=O)c2ccccc21 | -2 | -1 | 3% | 9% | 50%
8 | CCOC(=O)C(Br)C(Br)c1ccccc1Cl (stereo not given) | 6 | 23 | 83% (active) | 99% (active) | 99% (active)
